In PubChem BioAssay (NCI):
About 79,000 compounds went through this panel and 15% of them were active in at least one assay; those are over-represented in the sample as a whole. Calls of active or inactive are those of the source. Rule as the data show it: active = growth inhibition above about 70%; inactive = the rest.

Legend:
[1] = NCI Yeast Anticancer Drug Screen. Data for the rad52 strain (AID 147);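 also: 0% = growth of vehicle-treated control cultures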; conditions: S. cerevisiae rad52 mutant growth inhibition, stronger effect = higher value
In short: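 Inhibition of yeast growth, referenced to vehicle controls, was the measured output for a strain with defective DNA damage repair.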

[2] = NCI Yeast Anticancer Drug Screen. Data for the wt1 strain (AID 149);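 also: 0% = growth of vehicle-treated wt1 cultures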; conditions: S. cerevisiae wt1 strain (SPY 50644) growth inhibition, stronger effect = higher value
In short: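 The wt1 strain was treated with compounds, and growth was compared with vehicle-treated cultures to give inhibition.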

[3] = NCI Yeast Anticancer Drug Screen. Data for the rad50EPP+ strain (AID 151);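 also: 0% = growth of vehicle-treated control cultures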; conditions: S. cerevisiae rad50 mutant strain, stronger effect = higher value
In short: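 Genetically defined yeast (rad50EPP+, DNA damage repair alteration) is grown with compound, and inhibition of growth is expressed relative to vehicle-treated controls.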

[4] = NCI Yeast Anticancer Drug Screen. Data for the mgt1 strain (AID 153); conditions: S. cerevisiae mgt1 mutant growth inhibition, stronger effect = higher value
In short: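 In the mgt1 strain, test compounds were added and growth inhibition was determined relative to vehicle-treated controls.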

[5] = NCI Yeast Anticancer Drug Screen. Data for the rad50 strain (AID 155);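 also: 0% = growth of vehicle-only cultures of the same strain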; conditions: S. cerevisiae rad50 strain growth inhibition, stronger effect = higher value
In short: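 Cells are treated with compound, grown, and their growth is then scored against vehicle-only cultures of the same repair-deficient yeast strain.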

[6] = NCI Yeast Anticancer Drug Screen. Data for the mec2-1 strain (AID 157); conditions: S. cerevisiae mec2-1 strain, stronger effect = higher value
In short: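 Each compound was tested on mec2-1 yeast, a strain altered in DNA damage repair or cell cycle control. Growth inhibition is reported relative to vehicle.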

[7] = NCI Yeast Anticancer Drug Screen. Data for the rad14 strain (AID 159);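 also: 0% = growth of vehicle-treated control cultures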; conditions: S. cerevisiae rad14 strain growth inhibition, stronger effect = higher value
In short: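 Readout: yeast growth inhibition, referenced to vehicle-only cultures. Strain bears a defined alteration in DNA damage repair.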

[8] = NCI Yeast Anticancer Drug Screen. Data for the sgs1 mgt1 strain (AID 161);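 also: 0% = growth of cultures given vehicle only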; conditions: S. cerevisiae sgs1 mgt1 strain, stronger effect = higher value
In short: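 Test agents were incubated with a DNA-repair-mutant yeast strain. Growth was then read and compared against vehicle-treated controls.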

[9] = NCI Yeast Anticancer Drug Screen. Data for the CLN2oe strain (AID 163);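 also: 0% = growth of vehicle-only control cultures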; conditions: S. cerevisiae CLN2oe strain, stronger effect = higher value
In short: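 First, the altered yeast strain was treated with each compound; second, its growth was measured; finally, inhibition was derived by comparison with vehicle controls.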

[10] = NCI Yeast Anticancer Drug Screen. Data for the cln2 rad14 strain (AID 165);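 also: 0% = growth equal to vehicle treated cultures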; conditions: S. cerevisiae cln2 rad14 strain, stronger effect = higher value
In short: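 Test compounds were added to cln2 rad14 yeast cultures; inhibition of growth was then determined by comparison with vehicle treatment.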

[11] = NCI Yeast Anticancer Drug Screen. Data for the bub3 strain (AID 167); conditions: S. cerevisiae bub3 mutant strain, stronger effect = higher value
In short: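 Part of a panel of yeast mutants defective in DNA damage repair or cell cycle regulation. Each strain is grown with compound, and inhibition is calculated relative to solvent-treated cultures.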

[12] = NCI Yeast Anticancer Drug Screen. Data for the wt2 strain (AID 169);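 also: 0% = growth of vehicle-treated yeast cultures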; conditions: S. cerevisiae wt2 strain growth inhibition, stronger effect = higher value
In short: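 The panel's yeast strains carry defined changes in DNA repair or cell cycle genes. Each strain is grown with compound, and growth loss is scored relative to vehicle.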

[13] = NCI Yeast Anticancer Drug Screen. Data for the mlh1 strain (AID 171);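 also: 0% = growth of vehicle-treated control cultures of the same strain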; conditions: S. cerevisiae mlh1 strain growth inhibition, stronger effect = higher value
In short: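 Inhibition values reflect reduced yeast growth in the presence of compound, referenced to vehicle controls, using a strain chosen for its alteration in DNA repair or cell cycle control.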

[14] = NCI Yeast Anticancer Drug Screen. Data for the sgs1 strain (AID 173);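 also: 0% = growth of vehicle-only control cultures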; conditions: S. cerevisiae sgs1 mutant, stronger effect = higher value
In short: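 Vehicle-treated cultures served as reference for growth inhibition of a yeast strain altered in DNA damage repair or cell cycle control after compound exposure.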

[15] = NCI Yeast Anticancer Drug Screen. Data for the mlh1 rad18 strain (AID 175); conditions: S. cerevisiae mlh1 rad18 strain growth inhibition, stronger effect = higher value
In short: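 Inhibition values reflect reduced growth of mutant yeast versus vehicle-treated controls following compound exposure; the mutations affect DNA damage repair.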

[16] = NCI Yeast Anticancer Drug Screen. Data for the rad18 strain (AID 177); conditions: S. cerevisiae rad18 mutant growth inhibition, stronger effect = higher value
In short: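 Steps: expose repair-mutant yeast to compound; measure growth; express as inhibition relative to vehicle control.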

[17] = at 5.0 µM (retest, dose inferred, filed as 0.5)
[18] = at 50.0 µM (retest, dose inferred, filed as 5.0)

Measured: growth inhibition

O=C1c2ccccc2C(=O)c2cc(CBr)ccc21
inactive: [1]; at 1.2 µM 5% | [1]; at 3.7 µM 16% | [1]; at 11.0 µM 21% | [2]; at 1.2 µM 0% | [2]; at 3.7 µM 0% | [2]; at 11.0 µM -1% | [2]; at 33.0 µM 18% | [2]; at 100.0 µM 53% | [3]; at 1.2 µM 27% | [3]; at 3.7 µM 56% | [4]; at 1.2 µM 0% | [4]; at 3.7 µM 2% | [4]; at 11.0 µM 4% | [4]; at 33.0 µM 21% | [4]; at 100.0 µM 68% | [5]; at 1.2 µM 2% | [5]; at 3.7 µM 14% | [5]; [17] 48% | [5]; at 11.0 µM 29% | [6]; at 1.2 µM 1% | [6]; at 3.7 µM 2% | [6]; [17] 32% | [6]; at 11.0 µM 5% | [6]; at 33.0 µM 32% | [7]; at 1.2 µM -2% | [7]; at 3.7 µM 6% | [7]; at 11.0 µM 12% | [7]; at 33.0 µM 53% | [8]; [17] 54% | [9]; at 1.2 µM 1% | [9]; at 3.7 µM 5% | [9]; at 11.0 µM 8% | [9]; at 33.0 µM 28% | [9]; at 100.0 µM 61% | [10]; [17] 33% | [10]; at 50.0 µM 57.5% | [11]; at 1.2 µM 1% | [11]; at 3.7 µM 0% | [11]; [17] 30% | [11]; at 11.0 µM 1% | [11]; at 33.0 µM 26% | [11]; at 100.0 µM 54% | [12]; at 1.2 µM 9% | [12]; at 3.7 µM 3% | [12]; at 11.0 µM 13% | [12]; at 33.0 µM 18% | [12]; at 100.0 µM 69% | [13]; at 1.2 µM 2% | [13]; at 3.7 µM 9% | [13]; at 11.0 µM 17% | [13]; at 33.0 µM 40% | [14]; at 1.2 µM -2% | [14]; at 3.7 µM -14% | [14]; at 11.0 µM 23% | [15]; [17] 63% | [16]; at 1.2 µM 2% | [16]; at 3.7 µM 10% | [16]; at 11.0 µM 23%
active: [1]; at 33.0 µM 79% | [1]; at 100.0 µM 91% | [3]; at 11.0 µM 73% | [3]; at 33.0 µM 94% | [3]; at 100.0 µM 95% | [5]; at 33.0 µM 82% | [5]; [18] 90% | [5]; at 50.0 µM 99.2% | [5]; at 100.0 µM 92% | [6]; [18] 77% | [6]; at 50.0 µM 90% | [6]; at 100.0 µM 71% | [7]; at 100.0 µM 89% | [8]; [18] 89% | [8]; at 50.0 µM 99.2% | [10]; [18] 76% | [11]; [18] 79% | [11]; at 50.0 µM 86.2% | [13]; at 100.0 µM 85% | [14]; at 33.0 µM 74% | [14]; at 100.0 µM 94% | [15]; [18] 92% | [15]; at 50.0 µM 96% | [16]; at 33.0 µM 78% | [16]; at 100.0 µM 93%
